BCLXL inh – inhibitors of human Bcl-xL | Q07817 | GST-Bcl-xL / FITC-Bim BH3 peptide fluorescence polarization | inhibition, % at 10.9 µM | 320,000 tested, 0.7% active;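 active means inhibition above the mean of all tested compounds plus 3 SD, cutoff set per campaign, cut at about 30% in these data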;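 further: 0% = DMSO wells and 100% = unlabeled Bim-BH3 peptide competitor; inhibitors lower millipolarization by displacing the labeled peptide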
Target sequence (Q07817 whole entry, looked up): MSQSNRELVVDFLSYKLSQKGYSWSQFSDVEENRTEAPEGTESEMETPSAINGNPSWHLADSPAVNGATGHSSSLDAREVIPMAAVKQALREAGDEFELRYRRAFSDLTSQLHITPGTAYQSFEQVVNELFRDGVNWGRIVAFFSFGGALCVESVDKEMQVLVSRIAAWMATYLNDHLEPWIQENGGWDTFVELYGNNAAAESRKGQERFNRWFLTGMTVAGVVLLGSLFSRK
GLD-1 TGE inh – GLD-1-TGE RNA interaction inhibition (C. elegans); Q17339; purified GLD-1 + fluorescein TGE RNA, fluorescence polarization; inhibition, % at 5.96 µM; 320,000 tested, 0.44% active; AID 2280;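 active means percent inhibition above a per-plate cutoff, the plate mean of test compounds plus 3 SD, cut at about 30% in these data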;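 further: 0% = DMSO wells with GLD-1 and probe and 100% = wells lacking GLD-1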
Target sequence (Q17339 whole entry, looked up): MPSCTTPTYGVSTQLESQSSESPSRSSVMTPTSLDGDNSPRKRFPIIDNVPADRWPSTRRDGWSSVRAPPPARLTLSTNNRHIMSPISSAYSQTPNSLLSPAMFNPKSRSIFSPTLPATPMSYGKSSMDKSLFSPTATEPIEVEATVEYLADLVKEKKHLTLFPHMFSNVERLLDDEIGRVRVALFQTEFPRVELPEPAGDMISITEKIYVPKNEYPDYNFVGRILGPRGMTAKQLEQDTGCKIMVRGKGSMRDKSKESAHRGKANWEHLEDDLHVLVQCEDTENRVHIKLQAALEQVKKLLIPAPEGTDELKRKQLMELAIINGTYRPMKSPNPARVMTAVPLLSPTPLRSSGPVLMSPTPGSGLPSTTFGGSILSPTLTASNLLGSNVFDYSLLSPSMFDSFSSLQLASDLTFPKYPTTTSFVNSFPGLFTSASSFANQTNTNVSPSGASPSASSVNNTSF
Mcl1-Noxa inh – Mcl-1/Noxa interaction inhibition. Q07820. TR-FRET Mcl-1/Noxa peptide binding, 2 h. inhibition, % at 21.7 µM. 220,000 tested, 1.5% active;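 active means compounds that cut the protein-peptide binding signal by more than 50% relative to plate controls in a single-dose test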;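 further: His-tagged Mcl-1 with rhodamine Noxa BH3 peptide and terbium anti-His antibody; 0% = Mcl-1 plus Noxa peptide wells and 100% = peptide-only wells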
Bim-Mcl-1 – disrupts Bim peptide binding to human Mcl-1. inhibition, % at 10 µM. AID 1009. 190,000 tested, 0.1% active. Bead-based flow cytometry, Bim peptide-Mcl-1 binding; in the data active means inhibition above about 40%;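 further: 0% = no compound tracer wells and 100% = peptide blocker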
Mcl1-Bid inh – Mcl-1/Bid interaction inhibition; TR-FRET Mcl-1/Bid-Dy647 peptide binding, 1536-well; inhibition, % at 21.7 µM; 220,000 tested, 0.97% active; AID 1021;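 active means compounds that cut the binding signal by more than half at the single screening dose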;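 further: His-tagged Mcl-1 with europium anti-His antibody binding Bid BH3 peptide; 0% = Mcl-1 plus peptide wells and 100% = peptide-only wells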
MCL1-BIM inh – MCL1-BIM-BH3 interaction inhibition (human). GST-MCL1 / FITC-Bim-BH3 fluorescence polarization. 320,000 tested, 0.68% active. inhibition, % at 10.9 µM;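 active means inhibition above the mean inhibition of all tested compounds plus 3 SD, set per campaign, cut at about 40% in these data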;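 further: 0% = DMSO wells and 100% = unlabeled Bim-BH3 peptide control; higher means more loss of mP so more displacement of Bim peptide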
Active calls of the source: *; · = no result given. Hits are enriched below; roughly 2.3% of the tested compounds scored in any of these assays.

SMILES | BCLXL inh | GLD-1 TGE inh | Mcl1-Noxa inh | Bim-Mcl-1 | Mcl1-Bid inh | MCL1-BIM inh
CC1Cc2ccccc2N1Cc1cc(=O)n2ccsc2n1 (centres undefined) | 33.4* | 11.0 | 30.0 | -2.0 | -59.1 | 26.1
CCCC1=C(C(=O)OCC)C(c2sccc2C)n2ncnc2N1 (centres undefined) | 3.8 | 21.5 | 4.6 | · | 1.3 | -2.4
O=[N+]([O-])c1ccc2c(c1)nnn2-c1ccccc1 | 5.8 | 8.8 | · | · | · | 5.5
O=C(NC1CCCC1)c1csc2c1CCCC2 | 1.9 | 9.4 | 10.9 | 3.0 | 100.0* | 5.3
CCC(C)(C)n1nnnc1C(c1ccc(O)c(OC)c1)N1CCc2ccccc2C1 (centres undefined) | 4.7 | 9.0 | 82.0* | -4.0 | 26.3 | 9.3
Cc1cc(OCC(=O)OCC(=O)N2CCc3ccccc3C2)ccc1Cl | 4.9 | 5.5 | · | · | · | 4.0
O=C(COc1ccc(Br)cc1)Nc1ccc(N2CCOCC2)cc1N1CCOCC1 | -5.6 | 7.3 | · | · | · | -4.5
CC1(C)Cc2c(ccc3ccccc23)/C(=C/C(=O)N2CCCCC2)N1 | 7.3 | 4.9 | 22.3 | 42.0* | -42.6 | 11.6
COc1ccc(NC(=O)Cn2cnc3c(oc4nc5c(cc43)COC(C)(C)C5)c2=O)cc1 | 4.4 | -6.5 | 2.4 | · | -10.8 | 1.3
Oc1ccc2cccnc2c1 | 40.3* | 25.4 | 3.8 | -4.0 | -1.9 | 44.6*
Cc1cccc(Nc2nc3c(S(=O)(=O)c4ccccc4)nnn3c3ccccc23)c1 | -10.2 | -4.8 | -40.8 | -2.0 | 57.3* | -13.6
CCN=C1SC(C(=O)Nc2ccc(OC)cc2)CC(=O)N1CC (centres undefined) | 3.3 | 1.5 | 64.3* | 0.0 | -18.9 | 4.8
COc1ccc(CCNC(=O)c2ccc(OC)c(OC)c2)cc1OC | 1.7 | -2.0 | · | · | · | -1.3
CCOC(=O)c1c(NC(=O)Cn2c(C)nc3ccccc32)sc2c1CCC2 | 7.4 | 0.0 | -19.2 | 1.0 | -17.9 | 4.3
Cc1ccc(NC(=O)c2cc(S(=O)(=O)NCCC3=CCCCC3)ccc2F)cc1F | 3.3 | 3.8 | 10.4 | 68.0* | -4.0 | 7.9
Clc1ccc(/C=C/c2ncc[nH]2)c(Cl)c1 | 1.8 | 1.0 | · | · | · | 3.4
Cc1nnc(SCc2cc(=O)oc3cc(O)ccc23)n1Cc1ccccc1 | 0.1 | 4.5 | 12.5 | -3.0 | -12.1 | -2.6
O=C(CSc1nnc(SCc2ccccc2Cl)s1)N/N=C/c1c[nH]c2ccccc12 | 3.8 | 4.7 | 26.5 | -8.0 | 21.8 | 4.5
CCOc1ccc(NC(=O)CC2C(=O)N(c3ccc(OC)cc3)C(=S)N2Cc2ccccn2)cc1 (centres undefined) | 4.5 | -0.2 | 9.8 | 0.0 | 81.7* | 0.8
O=C(N/N=C1\C(=O)c2cccc3cccc1c23)c1ccc(O)cc1 | 8.3 | 6.2 | 53.5* | 1.0 | -24.1 | 3.0
N#CC1=C(N)N2C(=C(C#N)C1c1cccc(Br)c1)Nc1ccccc12 (centres undefined) | 2.6 | -2.1 | 24.8 | -4.0 | 19.4 | 0.9
CCCCC(Sc1nc(N)c(NC(=O)c2ccco2)c(=O)[nH]1)C(=O)O (centres undefined) | 31.1* | 23.8 | · | · | · | 37.8
Oc1ccc(/C=N/Nc2nn3cnnc3c3ccccc23)cc1 | 5.1 | 4.1 | 51.3* | · | -37.9 | 5.7
NC(=S)N/N=C/c1ccc(-c2ccc([N+](=O)[O-])cc2)o1 | -39.0 | 2.4 | 52.0* | 0.0 | -14.1 | -78.5
COc1cc2c(cc1OC)-c1cc(NC3CCCCCCC3)nc(=O)n1CC2 | 11.1 | -8.7 | 18.1 | 15.0 | 100.1* | 5.9
SMILES | BCLXL inh | GLD-1 TGE inh | Mcl1-Noxa inh | Bim-Mcl-1 | Mcl1-Bid inh | MCL1-BIM inh
O=C(Nc1cc2cccc([N+](=O)[O-])c2oc1=O)c1cccs1 | -3.0 | -0.9 | 62.3* | 0.0 | -30.3 | 7.0
O=C(c1cc(=O)[nH]c2ccccc12)N1CC=C(c2ccccc2)CC1 | 2.6 | 1.9 | · | · | · | -2.0
COc1ccc(-c2noc3c2-c2nc(C4CCCCC4)sc2CC3)cc1 | 5.3 | 1.6 | · | · | · | 6.6
O=C(C1CCN(CCCc2ccccc2)CC1)N(CCc1ccccc1)Cc1ccccc1 | 5.8 | 0.5 | 19.3 | -7.0 | 29.0 | 4.7
CCOc1ccc(N(CC(=O)NCc2ccc(OC)cc2)S(C)(=O)=O)cc1 | 3.2 | -1.4 | · | · | · | 8.2
CC(CC(=O)N(CCC1=CCCCC1)c1c(N)n(Cc2ccccc2)c(=O)[nH]c1=O)c1ccccc1 (centres undefined) | -2.2 | 9.3 | · | · | · | -3.2
CCOC(=O)c1c(NC(=O)c2ccccc2)sc2c(O)c(CN(CC)CC)ccc12 | 8.4 | 1.2 | 58.7* | 0.0 | 20.8 | 3.7
Cc1nnc(N2C(=O)C(O)=C(C(=O)c3ccco3)C2c2ccc(C(C)C)cc2)s1 (centres undefined) | 40.0* | 40.4* | 25.8 | -2.0 | -1.1 | 36.7
CCN=c1scc(-c2ccco2)n1/N=C/c1ccc(O)cc1 | 1.8 | -2.9 | 9.5 | 3.0 | -15.6 | -3.4
CCOc1ccc(CCNS(=O)(=O)c2ccc3c(c2)oc(=O)n3C)cc1OCC | 3.4 | -1.8 | · | · | · | -4.3
COc1ccc(C(=O)Nc2cccc(/C=C/c3nc4ccccc4c(=O)[nH]3)c2)cc1 | -8.9 | 2.2 | 57.2* | · | 42.7 | -12.6
Cc1ccc(-n2nc(-c3ccco3)cc2C(=O)O)c(C)c1 | · | · | 78.6* | 0.0 | -41.7 | ·
O=C(Nc1cccc(/C=C/c2nc3ccccc3c(=O)[nH]2)c1)c1ccccc1Cl | 1.1 | 0.2 | -2.8 | · | 9.7 | 4.3
CCN1/C(=C/C=C/C=C/C=C/c2sc3ccccc3[n+]2CC)Sc2ccccc21 | 6.9 | -130.8 | · | · | · | 8.5
CCC(C)C(NC(N)=O)C(=O)Nc1ccc(C(=O)OC)cc1 (centres undefined) | 0.8 | 1.1 | 2.0 | 0.0 | -26.5 | -6.2
CCOC(=O)C1=C(c2ccccc2)NC(=O)NC1c1ccc(N(C)C)cc1 (centres undefined) | 1.6 | -2.3 | 61.1* | -1.0 | 0.0 | -2.3
O=C(Nc1cc(Cl)ccc1N1CCCC1)C1=COCCO1 | 9.4 | 9.1 | · | · | · | 4.1
O=C1C(C=Nc2ccccc2O)=C(O)c2ccccc21 | 7.9 | 5.2 | -4.6 | -3.0 | -32.8 | 6.4
CN(CCc1ccccn1)C(=O)CCC1CCCN(C(=O)c2ccccn2)C1 (centres undefined) | 5.1 | 3.8 | 13.7 | -1.0 | -29.0 | 6.9
CCCCN1C(=O)C2Cc3c([nH]c4ccccc34)CN2C1=S (centres undefined) | -10.2 | 44.5* | -2.2 | 0.0 | -19.0 | -16.9
CCCC(=O)OCCNc1cc(Sc2nccn2C)c2nonc2c1[N+](=O)[O-] | 3.6 | 4.0 | 21.4 | -5.0 | -55.6 | 9.0
COc1ccc(C(=O)C2CCCN(Cc3ccc(C#CCCO)cc3)C2)cc1F (centres undefined) | -0.5 | 0.9 | -10.3 | -3.0 | -36.5 | -0.8
CC(C)(O)C(=O)N=Nc1c(O)[nH]c2ccccc12 | -1.4 | 4.1 | -11.4 | -5.0 | 4.7 | -1.6
CCOC(=O)c1c(NC(=O)N/N=C/c2ccc(O)c(OC)c2)sc(C(C)=O)c1C | 3.5 | 1.8 | 84.4* | · | 71.3* | 0.4
CN(C)c1ccc(N=C/C=C2\N(C)c3ccccc3C2(C)C)cc1 | 6.0 | 0.1 | 70.8* | 1.0 | -147.5 | -1.9
